Measured values taken from the supplement of paper PMC9262897, “Low-cost anti-mycobacterial drug discovery using engineered E. coli” (Nature Communications, 2022).
Where a name gives a salt, the structure may show the parent alone. ± gives the standard deviation of the averaged measurements.

Key:
Test in all cases: growth (OD600 after 10 h); higher = more growth (less inhibition)
[1] = system: E. coli TESEC Alr+ wild-type control; settings: compound 0.1 mM; raw OD600 reference: median of DMSO wells 0.241, cell-free background 0.041
Protocol: (§1)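 TESEC Mtb Alr E. coli, or the Alr+ wild-type control, in 384-well plates with Prestwick library compounds at 0.1 mM and 1% DMSO, across arabinose induction levels of 1E3 to 1E7 nM. Growth is read as OD600 after 10 h at 37 °C in triplicate biological replicates.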

E. coli TESEC Mtb Alr [2] = settings: compound 0.1 mM
Protocol: as §1

E. coli TESEC Mtb Asd = settings: compound 0.1 mM
Protocol: (§2)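 TESEC E. coli strains in which the native enzyme is deleted and replaced by arabinose-inducible Mtb Asd, DapB, CysH or TrpD, each grown in its selective medium. Strains were screened against the Prestwick library at 0.1 mM and 1% DMSO in 384-well format at low and high arabinose induction. Growth is read as OD600 after 10 h in triplicate.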

E. coli TESEC Mtb DapB = settings: compound 0.1 mM
Protocol: as §2

E. coli TESEC Mtb Alr [3] = settings: compound 0.1 mM; remark: listed apart in the source
Protocol: (§3)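 TESEC Mtb Alr E. coli (ΔaraC ΔtolC ΔentC Δalr ΔdadX, arabinose-inducible Mtb Alr) or the Alr+ wild-type control strain, grown in defined M9-fructose medium without D-alanine in 96-well plates with Prestwick library compounds at 0.1 mM and 1% DMSO. Low Alr induction is 0.1 µM arabinose and high induction is 10 mM arabinose.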

[4] = system: E. coli TESEC Alr+ wild-type control; settings: compound 0.1 mM; raw OD600 reference: median of DMSO wells 0.49, cell-free background 0.052
Protocol: as §3

[5] = arabinose 1000 nM, raw OD600 reference: median of DMSO wells 0.294, cell-free background 0.041
[6] = arabinose 10000 nM, raw OD600 reference: median of DMSO wells 0.264, cell-free background 0.041
[7] = arabinose 100000 nM, raw OD600 reference: median of DMSO wells 0.201, cell-free background 0.041
[8] = arabinose 1000000 nM, raw OD600 reference: median of DMSO wells 0.193, cell-free background 0.041
[9] = arabinose 10000000 nM, raw OD600 reference: median of DMSO wells 0.146, cell-free background 0.041
[10] = arabinose induction (level): High, raw OD600 reference: median of DMSO wells 0.331, cell-free background 0.041
[11] = arabinose induction (level): Low, raw OD600 reference: median of DMSO wells 0.417, cell-free background 0.041
[12] = arabinose induction (level): High, raw OD600 reference: median of DMSO wells […], cell-free background 0.041
[13] = arabinose induction (level): Low, raw OD600 reference: median of DMSO wells 0.227, cell-free background 0.041
[14] = arabinose 100 nM, raw OD600 reference: median of DMSO wells 0.413, cell-free background 0.052
[15] = arabinose 10000000 nM, raw OD600 reference: median of DMSO wells […], cell-free background 0.052

Structure (SMILES) | growth [1] | growth (E. coli TESEC Mtb Alr [2]; [5]) | growth (E. coli TESEC Mtb Alr [2]; [6]) | growth (E. coli TESEC Mtb Alr [2]; [7]) | growth (E. coli TESEC Mtb Alr [2]; [8]) | growth (E. coli TESEC Mtb Alr [2]; [9]) | growth (E. coli TESEC Mtb Asd; [10]) | growth (E. coli TESEC Mtb Asd; [11]) | growth (E. coli TESEC Mtb DapB; [12]) | growth (E. coli TESEC Mtb DapB; [13]) | growth (E. coli TESEC Mtb Alr [3]; [14]) | growth (E. coli TESEC Mtb Alr [3]; [15]) | growth [4]
CC(=O)O[C@H]1CC[C@@]2(C)C(=CC[C@@H]3[C@@H]2CC[C@]2(C)C(=O)CC[C@@H]32)C1 [Dehydroisoandosterone 3-acetate] | 0.198 ± 0.065 | 0.239 ± 0.019 | 0.253 ± 0.01 | 0.144 ± 0.0063 | 0.106 ± 0.015 | 0.134 ± 0.0039 | 0.315 ± 0.044 | 0.391 ± 0.0042 | 0.181 ± 0.005 | 0.225 ± 0.017 | 0.376 ± 0.012 | 0.0699 ± 0.0044 | 
C[N+]1(C)CCOC(O)(c2ccc(-c3ccc(C4(O)C[N+](C)(C)CCO4)cc3)cc2)C1 (centres undefined) [Hemicholinium bromide] | 0.227 ± 0.013 | 0.298 ± 0.02 | 0.276 ± 0.0044 | 0.229 ± 0.025 | 0.1741 ± 0.00078 | 0.195 ± 0.0053 | 0.352 ± 0.026 | 0.281 ± 0.069 | 0.21 ± 0.012 | 0.217 ± 0.021 | 0.403 ± 0.0081 | 0.397 ± 0.015 | 0.559 ± 0.071
CC(=O)OC1CN2CCC1CC2 (centres undefined) [Aceclidine Hydrochloride] | 0.257 ± 0.0078 | 0.314 ± 0.0082 | 0.2646 ± 0.0025 | 0.232 ± 0.041 | 0.174 ± 0.0042 | 0.166 ± 0.0076 | 0.22 ± 0.0099 | 0.306 ± 0.013 | 0.204 ± 0.02 | 0.232 ± 0.023 | 0.41 ± 0.007 | 0.359 ± 0.031 | 
CC(=O)[C@H]1CC[C@H]2[C@@H]3CC[C@H]4C[C@H](O)CC[C@]4(C)[C@H]3C(=O)C[C@]12C [Alfaxalone] | 0.1302 ± 0.0013 | 0.162 ± 0.0069 | 0.21 ± 0.0045 | 0.108 ± 0.0044 | 0.101 ± 0.0035 | 0.0965 ± 0.0034 | 0.161 ± 0.045 | 0.275 ± 0.038 | 0.155 ± 0.031 | 0.203 ± 0.028 | 0.3696 ± 0.00096 | 0.192 ± 0.015 | 
C[N+]1(C)[C@@H]2CC[C@H]1C[C@@H](OC(=O)C(CO)c1ccccc1)C2 (some centres undefined) [Methylatropine nitrate] | 0.232 ± 0.013 | 0.283 ± 0.017 | 0.247 ± 0.0037 | 0.206 ± 0.0059 | 0.2 ± 0.007 | 0.14 ± 0.0059 | 0.286 ± 0.02 | 0.438 ± 0.022 | 0.199 ± 0.028 | 0.229 ± 0.0072 | 0.391 ± 0.011 | 0.355 ± 0.012 | 
C=C(C)[C@@H]1[C@H]2OC(=O)[C@@H]1[C@]1(O)C[C@H]3O[C@]34C(=O)O[C@H]2[C@]14C [Picrotoxinin] | 0.253 ± 0.0051 | 0.314 ± 0.023 | 0.2631 ± 0.002 | 0.215 ± 0.023 | 0.186 ± 0.0029 | 0.138 ± 0.0029 | 0.343 ± 0.016 | 0.461 ± 0.003 | 0.197 ± 0.0075 | 0.216 ± 0.0066 | 0.401 ± 0.011 | 0.351 ± 0.0093 | 0.479 ± 0.082
CC(Cc1ccccc1)NCCC(c1ccccc1)c1ccccc1 (centres undefined) [Prenylamine lactate] | 0.04013 ± 0.00032 | 0.03927 ± 0.00035 | 0.0394 ± 0.0001 | 0.0405 ± 0.001 | 0.0393 | 0.0397 ± 0.00052 | 0.0468 ± 0.00058 | 0.0471 ± 0.00089 | 0.0466 ± 0.00036 | 0.04663 ± 0.00038 | 0.276 ± 0.19 | 0.0499 ± 0.00064 | 0.0478 ± 0.00061
C[C@]12CC[C@H](O)C[C@H]1CC[C@@H]1[C@@H]2C[C@@H](O)[C@]2(C)[C@@H](C3=CC(=O)OC3)CC[C@]12O [Digoxigenin] | 0.228 ± 0.005 | 0.299 ± 0.018 | 0.257 ± 0.0041 | 0.201 ± 0.016 | 0.17 ± 0.0032 | 0.14 ± 0.0016 | 0.262 ± 0.025 | 0.458 ± 0.024 | 0.1864 ± 0.00095 | 0.244 ± 0.0061 | 0.408 ± 0.02 | 0.331 ± 0.011 | 
